# Screening results: PubChem BioAssay, National Center for Advancing Translational Sciences (NCATS)
# In the library only some 18% were active in any assay of this set; here they are far more common.
# HepG2 viability: qHTS for Inhibitors of TGF-b: Cytotox Counterscreen; HepG2 CAGA-GFP viability, ATP luminescence, 18 h; Potency, µM (series often up to 46.1 µM), for inactives: at the top dose activity change, negative = cytotoxicity, most hits filed as cytotoxic; actives 0.76% (n = 410,000); AID 588856, 2011; also: potency is read from the fitted curve at half-maximal effect
#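 CellTiter-Glo luminescence gave cytotoxicity after 18 hours at 37 degrees C. The cells were HepG2 CAGA-GFP in 1% FBS DMEM, stimulated with 500 pg/mL TGF-beta after compound addition. %Activity was normalised to no-cell wells (complete cell-killing) and DMSO (no toxicity), and curves were fitted and classified.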
# TDP1 inh: qHTS Assay for Inhibitors of Tyrosyl-DNA Phosphodiesterase (TDP1); Tyrosyl-DNA phosphodiesterase 1 (Homo sapiens), Q9NUW8; actives 0.28% (n = 350,000); Potency, µM (doses to about 130 µM), inactives show top-dose activity change, negative = inhibition, usual class: inhibitors; recombinant TDP1, AlphaScreen DNA substrate cleavage; also: potency is read from the fitted curve at half-maximal effect; % is scaled to controls: 0 for no effect and ±100 for the full control effect; nearly all actives have a fitted effect of over 40% in size
# Target sequence (Q9NUW8 whole entry, looked up): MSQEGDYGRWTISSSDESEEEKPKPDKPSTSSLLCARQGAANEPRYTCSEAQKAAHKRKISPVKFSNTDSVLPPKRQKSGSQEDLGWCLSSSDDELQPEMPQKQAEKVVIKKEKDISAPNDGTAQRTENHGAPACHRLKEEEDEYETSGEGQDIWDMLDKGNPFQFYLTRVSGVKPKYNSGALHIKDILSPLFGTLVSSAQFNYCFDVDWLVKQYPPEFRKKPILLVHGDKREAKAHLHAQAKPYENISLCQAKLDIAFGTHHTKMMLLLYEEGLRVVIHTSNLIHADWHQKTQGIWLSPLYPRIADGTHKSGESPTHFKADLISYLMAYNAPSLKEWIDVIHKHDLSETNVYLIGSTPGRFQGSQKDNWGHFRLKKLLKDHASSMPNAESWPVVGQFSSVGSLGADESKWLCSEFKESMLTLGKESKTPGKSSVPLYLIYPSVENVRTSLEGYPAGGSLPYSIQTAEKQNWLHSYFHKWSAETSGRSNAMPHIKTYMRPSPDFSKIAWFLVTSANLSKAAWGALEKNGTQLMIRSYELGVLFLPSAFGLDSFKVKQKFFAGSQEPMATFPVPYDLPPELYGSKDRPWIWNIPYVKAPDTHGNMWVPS
#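 Recombinant E. coli-expressed Tdp1 (1 nM) preincubated with compound 15 min at RT, then 5'-biotin/3'-phosphotyrosine-FITC DNA substrate (15 nM) added for 5 min. AlphaScreen beads (10 ug/ml) added, 10 min RT; tyrosine-FITC cleavage read as signal loss.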
# IL-1B inflam inh: qHTS for Inhibitors of Inflammasome Signaling: IL-1-beta AlphaLISA Primary Screen; THP-1 LPS/ATP IL-1B secretion, AlphaLISA, 16 h; hits give low values; activity change, % at 57.5 µM; actives 4.7% (n = 360,000); AID 743279, 2014; in the data active = activity change below about -50%; inconclusive = mostly about -30% to -49%; also: % is scaled to controls: 0 for no effect and ±100 for the full control effect
#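 THP-1 cells pretreated 1 hr with compounds (up to 57.5 uM final), then stimulated with LPS (250 ng/mL final) plus ATP (1.25 mM final); secreted IL-1B measured by AlphaLISA after 16 hr, decreased signal indicating inhibition.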
# TGFb inhibitor: qHTS for Inhibitors of TGF-b | HepG2 CAGA-GFP TGF-b/SMAD3 reporter, GFP fluorescence, 18 h; TGF-beta stimulated, 500 pg/mL final | Potency, µM (series often up to 46.1 µM), for inactives: top-dose activity, negative = inhibition, hits mostly inhibitors | actives 1.2% (n = 410,000); also: potency is read from the fitted curve at half-maximal effect; % is scaled to controls: 0 for no effect and ±100 for the full control effect; nearly all actives have a fitted effect of over 65% in size
#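 Inhibition was scored as loss of TGF-beta-induced (500 pg/mL final, 18 hours, 37 degrees C) GFP in HEPG2 cells carrying a CAGA-GFP reporter, in DMEM with 1% FBS. Well GFP was summed per cell; Activity was normalised to unstimulated and stimulated DMSO wells, then concentration-response fitting.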
# DT40 TDP1 no CPT: qHTS for Inhibitors of human tyrosyl-DNA phosphodiesterase 1 (TDP1): qHTS in cells in absence of CPT; DT40 Tdp1-/- hTDP1 cells, no CPT, ATP luminescence, 48 h; Potency, µM (doses to about 46.2 µM), for inactives: at the top dose activity change, negative = growth inhibition, hits mostly inhibitors; actives 15% (n = 420,000); also: potency is read from the fitted curve at half-maximal effect; % is scaled to controls: 0 for no effect and ±100 for the full control effect; nearly all actives have a fitted effect of over 55% in size
#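 Chicken DT40 Tdp1-/- cells complemented with human TDP1, screened without camptothecin (DMSO vehicle only), 400 cells/well. Compounds pin-transferred, cells incubated at 37 °C for at least 48 hr. Growth read as ATP-dependent luminescence (CellTiter-Glo, 30 min at RT).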
# DT40 TDP1 CPT: qHTS for Inhibitors of human tyrosyl-DNA phosphodiesterase 1 (TDP1): qHTS in cells in presence of CPT | chicken DT40 Tdp1-/-;hTDP1 cells + 20 nM CPT, ATP luminescence, 48 h | Potency, µM (top dose mostly 46.2 µM), without a hit: top-dose activity change, negative = growth inhibition, usual class: inhibitors | actives 12% (n = 420,000) | AID 686979, 2013; also: potency is read from the fitted curve at half-maximal effect; % is scaled to controls: 0 for no effect and ±100 for the full control effect; nearly all actives have a fitted effect of over 55% in size
#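 Chicken DT40 Tdp1-/- cells stably complemented with human TDP1 were seeded at 400 cells/well in medium containing 20 nM camptothecin, exposed to pin-transferred compounds, and grown at 37 °C for at least 48 hr. Viability was read as ATP luminescence.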
# Numbers without * were called inactive; ? = inconclusive; . = not tested or not shown; ! = not confirmed by another sample; [ ] = another dose, or the depositor's remark. Unless noted, calls follow the shape of the dose curve; as a rule, active = well fitted curve in the direction sought with a large enough effect; inconclusive = small, poorly fitted or top-dose-only effect, or another doubt; inactive = no such curve, though single readings can be large; an effect the other way counts as inactive or inconclusive.
SMILES,HepG2 viability,TDP1 inh,IL-1B inflam inh,TGFb inhibitor,DT40 TDP1 no CPT,DT40 TDP1 CPT
COc1ccc(-c2cc(C(F)(F)F)nc(SCCC(=O)NCc3ccccc3)n2)cc1,-48%,4%,-16,?,18µM*,?
Cc1ccc(-n2ncc(C(=O)NCCCN3CCN(C)CC3)c2C2CCN(C(=O)OC(C)(C)C)CC2)c(C)c1,-27%,2%,.,-5%,?,?
CC(=O)Nc1ccc(NC(=O)/C=C/c2ccc(Cl)cc2)cc1,-11%,3%,-13,-2%,-8%,-13%
O=C(NC(=S)Nc1ccccc1Br)C1CCCCC1,-13%,-5%,21,0%,16µM*,18µM*
CCOc1cc(/C=N/NC(N)=O)cc(Br)c1OCC(=O)Nc1ccccc1C,-19%,5%,2,?,?,?
Cc1ccc(CN2[C@H]3CCCC[C@@H]3OCCS2(=O)=O)cc1,8%,.,.,-3%,?,?
COCC1CCCN(Cc2ccc3c(c2)CN(C(=O)c2ccc(OC)nc2OC)CCO3)C1 (stereo not drawn),.,.,.,.,-16%,8%[9.04 µM]
O=C(CCCOc1ccc(Cl)cc1Cl)NN1CCOCC1,1%,3%,6,-13%,-5%,-9%
O=C1CCCCCN1Sc1ccccc1,-39%,9%,-101*,?,5.2µM*,5.8µM*
CCOc1ccc(NC(=O)c2ccc(NC(=O)c3ccc(CN4CCOCC4)cc3)cc2)cc1,5%,0%,0,-10%,-18%,-5%
COc1cccc(N2CCN(C(=O)c3cnc4c(C)cccn4c3=O)CC2)c1,-11%,1%,.,-2%,-26%,0%
COc1ccc(Cl)cc1NC(=O)c1cc(-c2ccccc2O)n[nH]1,-26%,-9%,-12,-14%,15µM*,?
COC(=O)C1=C(C)N(C)C(=O)NC1c1ccccc1 (stereo not drawn),-4%,1%,16,-1%,5%,10%
O=C(Nc1c(C(=O)N2CCN(c3ccccc3)CC2)oc2ccccc12)c1ccco1,-28%,4%,.,-19%,?,?
Cc1nc2ccc(S(=O)(=O)N(C)CC(=O)Nc3cccc(C(F)(F)F)c3)cc2s1,-37%,3%,.,.,?,?
Cc1ccccc1/C=C/C1=NCCN1,-3%,-7%,-92*,-9%,0%,-14%
COc1ccc(NC(=O)c2ccc3[nH]c(C)c(C)c3c2)c(OC)c1,-5%,.,-6,0%,18µM*,23µM*
Cc1c(Cl)cccc1NC(=O)COC(=O)Cn1cnc2c1c(=O)n(C)c(=O)n2C,25%,1%[56.1 µM],9,-2%,17%,-2%
CN1C(=O)C(O)(CC(=O)c2ccccn2)c2cc(Br)ccc21 (stereo not drawn),3%,0%,86,?,5.2µM*,5.8µM*
CCOc1ccc(CN(C)C(=O)NNC(=O)c2ccc(C)cc2)cc1OC,3%,3%,12,7%,-10%,1%
COc1ccc2c(c1)CCc1c(C(=O)Nc3c(C)nn(Cc4ccccc4)c3C)noc1-2,-5%,3%,?,?,9.2µM*,9.2µM*
C[C@@H]1CN([C@@H](C)CO)S(=O)(=O)c2ccc(C#CC(C)(C)O)cc2O[C@H]1CN(C)C(=O)C1CCCCC1,0%,.,-30,14%,?,-17%
C=CCn1c(=O)c2c(C)c(C)sc2n2c(Nc3ccccc3)nnc12,4%,-2%,-18,-16%,23µM*,23µM*
CSc1ccccc1NC(=O)COC(=O)c1ccc(O)cc1,-23%,0%,36,7%,?,-21%
Cc1ccc(Cn2ccc(NC(=O)c3noc4c3CCc3ccccc3-4)n2)cc1,4%,5%,-18,0%,-7%,-1%
SMILES,HepG2 viability,TDP1 inh,IL-1B inflam inh,TGFb inhibitor,DT40 TDP1 no CPT,DT40 TDP1 CPT
CSc1ncc(C(=O)NCc2cccc(C)c2)c(-c2ccccc2)n1,-35%,-6%,.,-17%,?,?
CCOc1ccc(CCNC(=O)c2cc3cccc4c3n2CCS4)cc1,-20%,-3%,.,0%,?,9.2µM*
CCOC(=O)C1CCCN(c2nc3ccccc3nc2C(C#N)C(=O)NCc2ccccc2)C1 (stereo not drawn),2%,3%,-5,9%,9.2µM*,?
O=C1NC(Cc2ccccc2)c2nc3ccc(Cl)cc3c(=O)n2-c2ncccc21 (stereo not drawn),-43%,.,-6,?,21µM*,?
CCN1C(=O)[C@H]2[C@@H](c3ccc(C(F)(F)F)cc3)N[C@]3(CCCN(Cc4ccccc4)C3=O)[C@H]2C1=O,-19%,.,-20,-1%,16µM*,21µM*
O=C(NCc1ccc(Cl)cc1)c1cc2c(s1)-c1ccccc1SC2,-1%,3%,.,.,-21%,13%
O=C(CN1C(=O)c2cccnc2Oc2ccc(Cl)cc21)NC1CCCC1,3%,14%,-7,3%,15µM*,-16%
C=C[C@@H]1c2cccc(C)c2N(S(=O)(=O)c2ccc(C)cc2)[C@H](c2ccccc2)C1(C#N)S(=O)(=O)c1ccccc1 (stereo partly drawn),-17%,2%,35,-14%,21µM*,?
CCOc1ccc(C(=O)OCC(=O)N(Cc2ccccc2)Cc2ccccc2)cc1OC,1%,-8%,-4,-5%,?,21µM*
Cc1ccccc1OCc1n(CC(=O)OC2CC(C)CCC2C(C)C)c2ccccc2[n+]1C (stereo not drawn),16µM*,5%,-97*!,7.9µM*,2.6µM*,10µM*
O=C(Cc1c(Cl)cccc1Cl)N/N=C/c1cccnc1,-9%,3%,20,-4%,9%,-14%
CCn1c(SCc2ccccc2Cl)nc(=O)c2c(C(=O)OC)cc(C3CC3)nc21,-64%,5%,.,?,16µM*,12µM*
COc1ccc(-c2nc(SCC(=O)NC3CCCC3)c(-c3ccc(F)cc3)[nH]2)cc1,-35%,8%,.,11µM*,?,?
Cc1ccc2oc(=O)c3cc(C(=O)N4CCN(c5ccccc5)CC4)sc3c2c1,1%,2%,.,-6%,17%,4%
